These results are taken from PubChem BioAssay (NCI).

The panel holds about 79,000 compounds, 15% with a hit somewhere; the sample as a whole holds those more often. A number with no mark means an inactive call. Activity calls are given as the source filed them. Rule as the data show it: active = growth inhibition above about 70%; inactive = the rest.

Assay [1] in a line: NCI Yeast Anticancer Drug Screen. Data for the rad50 strain (AID 155).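 Also: 0% = growth of vehicle-only cultures of the same strain.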 The following applies: S. cerevisiae rad50 strain growth inhibition; at 50.0 µM; active compounds read high. In a few lines:
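Growth of the mutant yeast was measured after compound exposure and referenced to vehicle-treated cultures.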

A short description of assay [2]: NCI Yeast Anticancer Drug Screen. Data for the mec2-1 strain (AID 157). To be noted: S. cerevisiae mec2-1 strain, at 50.0 µM, active compounds read high. An outline of the steps: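 Yeast mec2-1 mutant treated with compound. Readout: growth inhibition vs vehicle controls.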
The nature of assay [3]: NCI Yeast Anticancer Drug Screen. Data for the sgs1 mgt1 strain (AID 161).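 Also: 0% = growth of cultures given vehicle only.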 The following applies: S. cerevisiae sgs1 mgt1 strain, at 50.0 µM, active compounds read high. An outline of the steps: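 Test agents were incubated with a DNA-repair-mutant yeast strain. Growth was then read and compared against vehicle-treated controls.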
A short description of assay [4]: NCI Yeast Anticancer Drug Screen. Data for the cln2 rad14 strain (AID 165).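 Also: 0% = growth equal to vehicle treated cultures.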 The following applies: S. cerevisiae cln2 rad14 strain, at 50.0 µM, active compounds read high. In a few lines: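 cln2 rad14 yeast strain; compound exposure; growth inhibition read vs vehicle controls.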
Assay [5] can be described thus: NCI Yeast Anticancer Drug Screen. Data for the bub3 strain (AID 167). To be noted: S. cerevisiae bub3 mutant strain, at 50.0 µM, active compounds read high. In a few lines: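 Whole-cell yeast assay. The mutant strain was incubated with compounds, and growth inhibition was determined by comparison with vehicle-treated cells.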
Assay [6] in a line: NCI Yeast Anticancer Drug Screen. Data for the mlh1 rad18 strain (AID 175). The following applies: S. cerevisiae mlh1 rad18 strain growth inhibition; at 50.0 µM; active compounds read high. In a few lines: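 Yeast w/ defined DNA-repair lesions; compound exposure; growth vs vehicle controls → % inhibition.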

As for `CC(C(=O)C(=O)Nc1ccc(Cl)cc1)C(=O)c1ccc(Cl)cc1` (stereo unspecified), the growth inhibition in assay [1] was 1.25%; in assay [2], -7.15%; in assay [3], -2.85%; in assay [4], -14.9%; in assay [5], 5.15%; in assay [6] it was -17.3%.

Regarding `Nc1nc(=O)[nH]nc1SCc1ccccc1`, the growth inhibition is 39.2% in assay [1]; 0.1% in assay [2]; 1.05% in assay [3]; 2.45% in assay [4]; 10% in assay [5]; 10.5% in assay [6].

On to `CCOc1ccccc1NC(=O)c1ccc(Cl)cc1`, for which the growth inhibition in assay [1] is -9.8%; in assay [2], 18%; in assay [3], -6.75%; in assay [4], 5.35%; in assay [5], 14.3%; in assay [6], -4.6%.

Turning to `CC(C)(C)CC(=O)Nc1ccccc1`, the growth inhibition was 28.9% in assay [1]; -4.15% in assay [2]; -17.1% in assay [3]; 13.7% in assay [4]; -8.9% in assay [5]; 9.25% in assay [6].

With `O=C1c2cccc([N+](=O)[O-])c2C(=O)N1c1ncn[nH]1`, the growth inhibition is -5.9% in assay [1]; -2.15% in assay [2]; -21.9% in assay [3]; -6.8% in assay [4]; -43.4% in assay [5]; 0.15% in assay [6].

`COC(=O)Nc1cc2c3c(c1)CCCN3CCC2`: the growth inhibition in assay [1] was -6.35%; in assay [2], -4.05%; in assay [3] it was -2.2%; in assay [4], -10.2%; in assay [5] it was 10.1%; in assay [6], 1.8%.

On to `Brc1ccc(Nc2ccc(Br)cc2Br)c(Br)c1`, for which the growth inhibition is 28.2% in assay [1]; 23.1% in assay [2]; 16.6% in assay [3]; 11.6% in assay [4]; 3.8% in assay [5]; 10.2% in assay [6].

Turning to `CCCCCCC#CC(=O)OC`, the growth inhibition was -3.05% in assay [1]; -21.6% in assay [2]; 1.5% in assay [3]; 15.4% in assay [4]; -11.6% in assay [5]; 24.4% in assay [6].

As for `CCN(CC)CCCNc1ccnc2ccc(Cl)cc12`, the growth inhibition in assay [1] was -9.9%; in assay [2] it was -15.6%; in assay [3], 5.45%; in assay [4], -17.9%; in assay [5], 13.9%; in assay [6] it was 2.55%.

For the molecule `O=C(O)/N=N\C(=O)O`, the growth inhibition is -36.9% in assay [1]; -23.9% in assay [2]; -19.4% in assay [3]; -5.05% in assay [4]; -26.4% in assay [5]; -27.2% in assay [6].

For `O=[N+]([O-])c1ccc(Oc2ccc3ccccc3c2)c([N+](=O)[O-])c1`, the growth inhibition in assay [1] was -1.4%; in assay [2] it was -17.9%; in assay [3] it was 1.8%; in assay [4] it was -56.5%; in assay [5], -9.75%; in assay [6] it was -14.3%.

As for `O=C1C=CC(n2cc(F)c(=O)[nH]c2=O)O1` (stereo unspecified), the growth inhibition in assay [1] was 27.1%; in assay [2], 44.2%; in assay [3], 44.9%; in assay [4], 12.9%; in assay [5], 9.3%; in assay [6] it was -43.9%.

For the molecule `CCOC(=O)c1ccc(NCc2cccc([N+](=O)[O-])c2)cc1`, the growth inhibition in assay [1] was 10.2%; in assay [2] it was -18.5%; in assay [3] it was 10.4%; in assay [4], 0.45%; in assay [5], 73.8% (active); in assay [6], 31.6%.

With `O=C(O)C1CSC(c2ccccc2O)N1` (stereo unspecified), the growth inhibition in assay [1] was -17.6%; in assay [2], -2.75%; in assay [3] it was -4.6%; in assay [4], -26.9%; in assay [5], 5.4%; in assay [6], -8.75%.

As to `O=S(=O)(O)CCCC1S(=O)(=O)OCCOS1(=O)=O`, the growth inhibition in assay [1] was -55.1%; in assay [2], -21.8%; in assay [3], -8.4%; in assay [4], -16.4%; in assay [5] it was -1.3%; in assay [6] it was -25.8%.

In the case of `OCC(O)C(O)C(O)C(Sc1ccccc1)Sc1ccccc1` (stereo unspecified), the growth inhibition in assay [1] is 7.15%; in assay [2] it was 11.8%; in assay [3], 7.4%; in assay [4] it was 8.3%; in assay [5], -7.25%; in assay [6], 16.8%.

On to `CCC(C(=O)O)C1=CCCc2c(C)ccc(C)c21` (stereo unspecified), for which the growth inhibition in assay [1] is 23.6%; in assay [2], 13.2%; in assay [3] it was 21.6%; in assay [4], 25.3%; in assay [5], 11.7%; in assay [6], 23.2%.

Regarding `CC(CN(C)C)CN1c2ccccc2Sc2ccccc21` (stereo unspecified), the growth inhibition in assay [1] was -6.7%; in assay [2], -2.4%; in assay [3], -7%; in assay [4], -2.95%; in assay [5], 5.65%; in assay [6] it was 8.35%.

Turning to `COc1ccc(NC(=O)C2=C(SC)C(C#N)C(=O)N=C2N)cc1` (stereo unspecified), the growth inhibition in assay [1] was -25.1%; in assay [2], -12.5%; in assay [3] it was 0.2%; in assay [4], 19.7%; in assay [5] it was -31.4%; in assay [6], 1.3%.

`CCNC(=O)NCc1cc(C)ccc1C`: the growth inhibition was 7.85% in assay [1]; -12.2% in assay [2]; -11.4% in assay [3]; 19.2% in assay [4]; 6.45% in assay [5]; 12.1% in assay [6].

As to `CCCCCCCC/C=C/CCCCCCCC(=O)N(CCOC(=O)C(C)(C)C)CCOC(=O)C(C)(C)C`, the growth inhibition in assay [1] is 37.5%; in assay [2], 9.5%; in assay [3] it was 25.6%; in assay [4], 24.2%; in assay [5] it was -2.45%; in assay [6], 39.2%.
